Experimental data published in article PMC7862700, “An all-to-all approach to the identification of sequence-specific readers for epigenetic DNA modifications on cytosine”.

Legend:
Test in all cases: DAPPL (digital affinity profiling via proximity ligation, sequencing); 10 mM Tris-HCl pH 7.5, 50 mM NaCl, 1 mM DTT, 4% glycerol, room temperature, 30 min; GST-TFs on glutathione beads, 16-mer random dsDNA library, 0.1% formaldehyde crosslink after washing; high values mean tight binding
Conditions in all cases: protein: recombinant; tags: N-terminal GST; dsDNA, one strand shown
FLI1 = biological target: T1, FLI1 (Homo sapiens, UniProt Q01543 1-452)
T1 sequence: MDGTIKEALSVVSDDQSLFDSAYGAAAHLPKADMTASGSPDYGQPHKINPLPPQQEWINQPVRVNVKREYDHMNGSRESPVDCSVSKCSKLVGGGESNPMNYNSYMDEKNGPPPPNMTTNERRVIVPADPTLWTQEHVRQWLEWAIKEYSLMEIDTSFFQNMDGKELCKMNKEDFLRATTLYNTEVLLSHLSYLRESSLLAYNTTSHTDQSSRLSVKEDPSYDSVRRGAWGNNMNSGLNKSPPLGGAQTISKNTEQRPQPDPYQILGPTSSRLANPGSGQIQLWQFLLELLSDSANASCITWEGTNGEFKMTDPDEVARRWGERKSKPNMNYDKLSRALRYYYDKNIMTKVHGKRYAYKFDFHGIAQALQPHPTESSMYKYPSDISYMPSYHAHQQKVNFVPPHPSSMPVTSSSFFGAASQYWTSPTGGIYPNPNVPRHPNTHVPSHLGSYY
Summary of the method: (§1)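 After expression in yeast as GST fusions, human transcription factors were bound to glutathione beads, DNA-barcoded and mixed with a tag-only sample. The pools were incubated with 200 nmole of a 16-mer random double-stranded DNA library in Tris/NaCl/DTT/glycerol buffer (30 min, room temperature), washed and crosslinked with 0.1% formaldehyde. Proximity ligation with BsaI/T4 ligase ran for 1 h at 37 °C, before PCR amplification and sequencing on an Illumina NextSeq500. Binding signal is a hexamer's read frequency for a factor divided by its frequency for the tag-only sample.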

ELK1 = biological target: T2, ELK1 (Homo sapiens, UniProt P19419 1-428)
T2 sequence: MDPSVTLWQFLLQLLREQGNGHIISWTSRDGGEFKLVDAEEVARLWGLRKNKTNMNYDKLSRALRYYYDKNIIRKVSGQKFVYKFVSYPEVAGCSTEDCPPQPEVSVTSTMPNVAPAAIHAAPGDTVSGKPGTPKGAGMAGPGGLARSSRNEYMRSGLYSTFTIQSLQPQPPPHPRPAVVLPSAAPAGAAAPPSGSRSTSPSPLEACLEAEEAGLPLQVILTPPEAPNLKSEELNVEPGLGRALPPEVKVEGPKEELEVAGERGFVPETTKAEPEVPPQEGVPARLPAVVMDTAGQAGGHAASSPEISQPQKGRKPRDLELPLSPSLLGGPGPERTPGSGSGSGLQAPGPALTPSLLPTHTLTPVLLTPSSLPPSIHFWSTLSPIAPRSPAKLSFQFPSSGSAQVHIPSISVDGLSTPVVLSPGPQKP
Summary of the method: as §1

GABPA = biological target: T3, GABPA (Homo sapiens, UniProt Q06546 1-454)
T3 sequence: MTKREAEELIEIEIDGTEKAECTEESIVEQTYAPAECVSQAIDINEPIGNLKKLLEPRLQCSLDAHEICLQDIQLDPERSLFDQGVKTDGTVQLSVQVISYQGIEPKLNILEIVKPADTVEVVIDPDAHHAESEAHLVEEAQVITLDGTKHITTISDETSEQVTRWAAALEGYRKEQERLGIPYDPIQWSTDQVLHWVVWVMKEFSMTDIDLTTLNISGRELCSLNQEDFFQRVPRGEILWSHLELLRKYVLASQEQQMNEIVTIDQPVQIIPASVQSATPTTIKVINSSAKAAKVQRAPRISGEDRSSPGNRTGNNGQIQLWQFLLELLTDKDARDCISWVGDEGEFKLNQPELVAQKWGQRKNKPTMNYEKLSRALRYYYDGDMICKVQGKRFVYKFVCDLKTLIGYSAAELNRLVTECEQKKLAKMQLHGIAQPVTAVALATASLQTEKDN
Summary of the method: as §1

ERG = biological target: T4, ERG (Homo sapiens, UniProt P11308 1-479)
T4 sequence: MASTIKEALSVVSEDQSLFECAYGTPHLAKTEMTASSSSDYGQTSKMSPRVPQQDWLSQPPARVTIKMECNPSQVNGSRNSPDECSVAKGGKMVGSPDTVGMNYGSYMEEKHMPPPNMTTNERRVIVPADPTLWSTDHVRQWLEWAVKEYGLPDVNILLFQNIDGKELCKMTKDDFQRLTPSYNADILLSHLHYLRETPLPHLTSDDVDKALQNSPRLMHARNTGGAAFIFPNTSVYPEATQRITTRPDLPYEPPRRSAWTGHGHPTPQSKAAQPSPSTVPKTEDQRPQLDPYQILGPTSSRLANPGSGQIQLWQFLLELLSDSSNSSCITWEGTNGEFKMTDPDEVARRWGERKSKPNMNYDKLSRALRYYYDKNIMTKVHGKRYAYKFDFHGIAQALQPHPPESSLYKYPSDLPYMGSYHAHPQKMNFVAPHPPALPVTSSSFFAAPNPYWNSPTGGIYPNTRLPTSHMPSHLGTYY
Summary of the method: as §1

ELF1 = ELF1 (Homo sapiens, UniProt P32519 1-619)
Chain of ELF1 (P32519 whole entry): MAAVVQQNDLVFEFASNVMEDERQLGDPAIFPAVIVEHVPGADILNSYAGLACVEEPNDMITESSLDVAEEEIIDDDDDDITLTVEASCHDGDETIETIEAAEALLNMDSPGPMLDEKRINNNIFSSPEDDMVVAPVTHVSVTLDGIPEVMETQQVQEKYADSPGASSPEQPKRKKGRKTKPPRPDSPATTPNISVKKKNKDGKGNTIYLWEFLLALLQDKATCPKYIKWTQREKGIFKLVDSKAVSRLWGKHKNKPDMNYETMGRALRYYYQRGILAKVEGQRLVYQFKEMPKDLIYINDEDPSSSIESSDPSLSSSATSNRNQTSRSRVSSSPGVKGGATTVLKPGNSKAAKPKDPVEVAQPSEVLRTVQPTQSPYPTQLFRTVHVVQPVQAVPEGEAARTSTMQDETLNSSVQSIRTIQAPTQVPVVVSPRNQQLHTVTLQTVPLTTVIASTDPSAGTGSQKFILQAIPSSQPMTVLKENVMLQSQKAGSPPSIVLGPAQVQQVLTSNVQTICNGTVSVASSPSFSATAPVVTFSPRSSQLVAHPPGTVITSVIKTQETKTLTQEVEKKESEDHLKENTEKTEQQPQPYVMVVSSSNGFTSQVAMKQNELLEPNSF
Summary of the method: as §1

EHF = biological target: T5, EHF (Homo sapiens, UniProt Q9NZC4 1-300)
T5 sequence: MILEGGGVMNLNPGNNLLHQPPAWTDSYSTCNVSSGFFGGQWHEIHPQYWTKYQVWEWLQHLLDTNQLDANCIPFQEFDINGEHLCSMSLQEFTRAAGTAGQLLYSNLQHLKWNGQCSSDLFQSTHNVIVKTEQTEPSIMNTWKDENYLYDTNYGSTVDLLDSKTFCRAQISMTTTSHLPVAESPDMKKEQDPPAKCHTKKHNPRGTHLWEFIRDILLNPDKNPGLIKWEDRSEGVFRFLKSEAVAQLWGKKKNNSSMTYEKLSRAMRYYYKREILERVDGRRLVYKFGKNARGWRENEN
Summary of the method: as §1

SPI1 = SPI1 (Homo sapiens, UniProt P17947 1-270)
Summary of the method: as §1

SPIB = SPIB (Homo sapiens, UniProt Q01892 1-262)
Chain of SPIB (Q01892 whole entry): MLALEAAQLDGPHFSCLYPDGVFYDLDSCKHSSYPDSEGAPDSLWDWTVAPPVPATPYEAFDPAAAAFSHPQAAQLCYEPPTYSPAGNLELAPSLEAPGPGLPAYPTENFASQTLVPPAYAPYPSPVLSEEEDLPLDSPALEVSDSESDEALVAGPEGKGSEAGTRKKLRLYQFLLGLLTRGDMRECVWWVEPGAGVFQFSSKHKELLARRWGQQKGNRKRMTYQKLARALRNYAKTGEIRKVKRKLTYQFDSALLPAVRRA
Summary of the method: as §1

ELK3 = biological target: T6, ELK3 (Homo sapiens, UniProt P41970 1-407)
T6 sequence: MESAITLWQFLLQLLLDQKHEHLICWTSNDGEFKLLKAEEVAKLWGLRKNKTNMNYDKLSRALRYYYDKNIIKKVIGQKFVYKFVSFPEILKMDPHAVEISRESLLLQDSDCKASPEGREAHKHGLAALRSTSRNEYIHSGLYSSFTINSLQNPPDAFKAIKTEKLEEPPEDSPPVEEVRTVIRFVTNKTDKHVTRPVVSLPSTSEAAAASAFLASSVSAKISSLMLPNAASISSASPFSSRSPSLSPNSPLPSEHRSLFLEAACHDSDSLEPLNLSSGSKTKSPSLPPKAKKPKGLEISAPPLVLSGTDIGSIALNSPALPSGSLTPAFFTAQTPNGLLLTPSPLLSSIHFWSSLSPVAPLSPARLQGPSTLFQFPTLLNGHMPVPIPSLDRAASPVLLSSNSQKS
Summary of the method: as §1

CCCTTC
binding signal (FLI1): 1.55 fold enrichment (6-mer frequency, TF over GST control)
binding signal (ELK1): 1.55 fold enrichment (6-mer frequency, TF over GST control)
binding signal (GABPA): 1.39 fold enrichment (6-mer frequency, TF over GST control)
binding signal (ERG): 1.48 fold enrichment (6-mer frequency, TF over GST control)
binding signal (ELF1): 1.45 fold enrichment (6-mer frequency, TF over GST control)
binding signal (EHF): 1.52 fold enrichment (6-mer frequency, TF over GST control)
binding signal (SPI1): 1.52 fold enrichment (6-mer frequency, TF over GST control)
binding signal (SPIB): 1.56 fold enrichment (6-mer frequency, TF over GST control)
binding signal (ELK3): 1.44 fold enrichment (6-mer frequency, TF over GST control)

TCTCCA
binding signal (FLI1): 1.52 fold enrichment (6-mer frequency, TF over GST control)
binding signal (ELK1): 1.46 fold enrichment (6-mer frequency, TF over GST control)
binding signal (GABPA): 1.56 fold enrichment (6-mer frequency, TF over GST control)
binding signal (ERG): 1.37 fold enrichment (6-mer frequency, TF over GST control)
binding signal (ELF1): 1.43 fold enrichment (6-mer frequency, TF over GST control)
binding signal (EHF): 1.55 fold enrichment (6-mer frequency, TF over GST control)
binding signal (SPI1): 1.57 fold enrichment (6-mer frequency, TF over GST control)
binding signal (SPIB): 1.44 fold enrichment (6-mer frequency, TF over GST control)
binding signal (ELK3): 1.59 fold enrichment (6-mer frequency, TF over GST control)

TGTGCT
binding signal (FLI1): 1.13 fold enrichment (6-mer frequency, TF over GST control)
binding signal (ELK1): 1.23 fold enrichment (6-mer frequency, TF over GST control)
binding signal (GABPA): 1.24 fold enrichment (6-mer frequency, TF over GST control)
binding signal (ERG): 1.23 fold enrichment (6-mer frequency, TF over GST control)
binding signal (ELF1): 1.2 fold enrichment (6-mer frequency, TF over GST control)
binding signal (EHF): 1.11 fold enrichment (6-mer frequency, TF over GST control)
binding signal (SPI1): 1.24 fold enrichment (6-mer frequency, TF over GST control)
binding signal (SPIB): 1.14 fold enrichment (6-mer frequency, TF over GST control)
binding signal (ELK3): 1.16 fold enrichment (6-mer frequency, TF over GST control)

TAGTAC
binding signal (FLI1): 1.11 fold enrichment (6-mer frequency, TF over GST control)
binding signal (ELK1): 1.13 fold enrichment (6-mer frequency, TF over GST control)
binding signal (GABPA): 1.22 fold enrichment (6-mer frequency, TF over GST control)
binding signal (ERG): 1.24 fold enrichment (6-mer frequency, TF over GST control)
binding signal (ELF1): 1.16 fold enrichment (6-mer frequency, TF over GST control)
binding signal (EHF): 1.08 fold enrichment (6-mer frequency, TF over GST control)
binding signal (SPI1): 1.07 fold enrichment (6-mer frequency, TF over GST control)
binding signal (SPIB): 1.06 fold enrichment (6-mer frequency, TF over GST control)
binding signal (ELK3): 1.12 fold enrichment (6-mer frequency, TF over GST control)

CGACAA
binding signal (FLI1): 1.17 fold enrichment (6-mer frequency, TF over GST control)
binding signal (ELK1): 1.09 fold enrichment (6-mer frequency, TF over GST control)
binding signal (GABPA): 1.26 fold enrichment (6-mer frequency, TF over GST control)
binding signal (ERG): 1.17 fold enrichment (6-mer frequency, TF over GST control)
binding signal (ELF1): 1.21 fold enrichment (6-mer frequency, TF over GST control)
binding signal (EHF): 1.24 fold enrichment (6-mer frequency, TF over GST control)
binding signal (SPI1): 1.12 fold enrichment (6-mer frequency, TF over GST control)
binding signal (SPIB): 1.2 fold enrichment (6-mer frequency, TF over GST control)
binding signal (ELK3): 1.07 fold enrichment (6-mer frequency, TF over GST control)

TTTGTA
binding signal (FLI1): 1.64 fold enrichment (6-mer frequency, TF over GST control)
binding signal (ELK1): 1.47 fold enrichment (6-mer frequency, TF over GST control)
binding signal (GABPA): 1.48 fold enrichment (6-mer frequency, TF over GST control)
binding signal (ERG): 1.53 fold enrichment (6-mer frequency, TF over GST control)
binding signal (ELF1): 1.56 fold enrichment (6-mer frequency, TF over GST control)
binding signal (EHF): 1.55 fold enrichment (6-mer frequency, TF over GST control)
binding signal (SPI1): 1.54 fold enrichment (6-mer frequency, TF over GST control)
binding signal (SPIB): 1.65 fold enrichment (6-mer frequency, TF over GST control)
binding signal (ELK3): 1.51 fold enrichment (6-mer frequency, TF over GST control)

TTCCAT
binding signal (FLI1): 1.38 fold enrichment (6-mer frequency, TF over GST control)
binding signal (ELK1): 1.29 fold enrichment (6-mer frequency, TF over GST control)
binding signal (GABPA): 1.22 fold enrichment (6-mer frequency, TF over GST control)
binding signal (ERG): 1.25 fold enrichment (6-mer frequency, TF over GST control)
binding signal (ELF1): 1.33 fold enrichment (6-mer frequency, TF over GST control)
binding signal (EHF): 1.28 fold enrichment (6-mer frequency, TF over GST control)
binding signal (SPI1): 1.34 fold enrichment (6-mer frequency, TF over GST control)
binding signal (SPIB): 1.32 fold enrichment (6-mer frequency, TF over GST control)
binding signal (ELK3): 1.28 fold enrichment (6-mer frequency, TF over GST control)

CTAGCT
binding signal (FLI1): 1.36 fold enrichment (6-mer frequency, TF over GST control)
binding signal (ELK1): 1.37 fold enrichment (6-mer frequency, TF over GST control)
binding signal (GABPA): 1.3 fold enrichment (6-mer frequency, TF over GST control)
binding signal (ERG): 1.3 fold enrichment (6-mer frequency, TF over GST control)
binding signal (ELF1): 1.31 fold enrichment (6-mer frequency, TF over GST control)
binding signal (EHF): 1.29 fold enrichment (6-mer frequency, TF over GST control)
binding signal (SPI1): 1.33 fold enrichment (6-mer frequency, TF over GST control)
binding signal (SPIB): 1.34 fold enrichment (6-mer frequency, TF over GST control)
binding signal (ELK3): 1.39 fold enrichment (6-mer frequency, TF over GST control)

GTTTCT
binding signal (FLI1): 1.36 fold enrichment (6-mer frequency, TF over GST control)
binding signal (ELK1): 1.17 fold enrichment (6-mer frequency, TF over GST control)
binding signal (GABPA): 1.26 fold enrichment (6-mer frequency, TF over GST control)
binding signal (ERG): 1.22 fold enrichment (6-mer frequency, TF over GST control)
binding signal (ELF1): 1.29 fold enrichment (6-mer frequency, TF over GST control)
binding signal (EHF): 1.28 fold enrichment (6-mer frequency, TF over GST control)
binding signal (SPI1): 1.31 fold enrichment (6-mer frequency, TF over GST control)
binding signal (SPIB): 1.25 fold enrichment (6-mer frequency, TF over GST control)
binding signal (ELK3): 1.14 fold enrichment (6-mer frequency, TF over GST control)
